# Screens from PubChem BioAssay.
# Many of the other results were omitted from the sample, so hits are more common in it than they were.
# GBA activity up: enhancers of human beta-glucosidase activity in Gaucher fibroblasts; L444P Gaucher fibroblasts, 4-MU-glucoside fluorescence, 3 days; hit rate 0.44% among 30,000; P04062; activation, % at 10 µM; in the data active = activation above about 65%;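 note: 0% = vehicle wells and 100% = positive control wells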
# Target sequence (P04062 whole entry L483P): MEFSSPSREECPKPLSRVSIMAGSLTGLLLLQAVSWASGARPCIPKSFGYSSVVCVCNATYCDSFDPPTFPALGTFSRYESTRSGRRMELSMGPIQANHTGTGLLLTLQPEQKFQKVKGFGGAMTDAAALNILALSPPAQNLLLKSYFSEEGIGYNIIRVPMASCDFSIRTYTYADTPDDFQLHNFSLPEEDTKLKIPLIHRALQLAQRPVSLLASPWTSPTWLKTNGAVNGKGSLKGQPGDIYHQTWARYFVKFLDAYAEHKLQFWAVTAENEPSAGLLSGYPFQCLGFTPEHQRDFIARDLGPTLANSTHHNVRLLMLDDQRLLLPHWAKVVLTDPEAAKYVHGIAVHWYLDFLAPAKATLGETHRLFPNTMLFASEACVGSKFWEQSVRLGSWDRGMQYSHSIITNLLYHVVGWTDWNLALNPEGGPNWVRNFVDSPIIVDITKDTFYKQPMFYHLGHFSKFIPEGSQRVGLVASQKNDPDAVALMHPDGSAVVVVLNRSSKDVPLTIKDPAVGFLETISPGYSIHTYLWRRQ
# Starred values were filed as active, the others as inactive.
SMILES,GBA activity up
COc1ccc2cc3cc(C(=O)NCCN4CCN(Cc5ccccc5)CC4)oc3nc2c1,22.1
O=S(=O)(NC1CC1)c1cccc(S(=O)(=O)N2CCCC2)c1,-16.7
CC1CCC(C(=O)NC(C(=O)NCCCN2CCOCC2)C(C)C)CC1 (configuration not stated),68.4*
CCOC(=O)C1=C(C)NC(=O)NC1c1c(OCC(=O)N2CCCCC2)ccc2ccccc12 (configuration not stated),-3.2
Cc1cc(C)n(C(=O)c2ccc(C)c(S(=O)(=O)N3CCCC3)c2)n1,-13.4
CC(=O)c1ccc(C(C)(C)c2ccc(C(C)=O)s2)s1,-10.5
Cc1ccc(S(=O)(=O)N(C)CC(=O)Nc2ccncc2)cc1,-9.9
c1cnn(-c2nc(N3CCOCC3)nc(N3CCOCC3)n2)c1,-29.2
c1cc(Nc2ncnc3sccc23)cc(-c2nnc3n2CCCCC3)c1,33.6
CCc1ccc(NC(=O)Cn2c(SC)nc3ccccc32)cc1,82.2*
CCOCCCNC(=O)C1CCCCN1S(=O)(=O)c1ccc(F)cc1 (configuration not stated),58.1
C=CCOc1c(Cl)cc(C2NC(=O)NC(C)=C2C(=O)OC)cc1Cl (configuration not stated),8.4
COc1ccc(S(=O)(=O)C(C#N)c2nc3ccccc3nc2N2CCCCC2)cc1 (configuration not stated),96.5*
COCc1nnc(NC(=O)c2ccc(S(=O)(=O)N3CCCCCC3)cc2)o1,2.1
CN(C)C(C(=O)NC1CCCCC1)c1ccc(Cl)cc1 (configuration not stated),-23.3
COCCOC(=O)C1=C(C)N=C2SCCC(=O)N2C1c1ccc(OC(=O)c2ccco2)cc1 (configuration not stated),-1.4
CC(C)(C)NC(=O)CSc1nnc(-c2ccco2)n1Cc1ccco1,78.3*
O=C(CCCC(=O)N1CCCc2ccccc21)N1CCCc2ccccc21,-10.6
Cc1ccc(S(=O)(=O)NCC(=O)N(CC(=O)NCc2ccccc2)CC2CCCO2)cc1 (configuration not stated),4.7
CCOC(=O)c1oc2cccc(OCC(O)CNC(C)C)c2c1C (configuration not stated),-95.3
Cc1ccc(NC(=O)CN(C)S(=O)(=O)c2cccc3nsnc23)cc1Cl,-38.6
Cc1ccc(C)c(-n2nnnc2SCC(=O)NCCC2=CCCCC2)c1,-5.2
CC1CCN(C(=O)CSc2ccc3nnc(-c4ccc(F)cc4)n3n2)CC1,29.5
Cc1cccc(C(=O)Nc2ccccc2C(=O)OCc2c(C)noc2C)c1,5.3
Cc1cc(C)nc(Sc2c(C)nn(-c3ccccc3)c2C)n1,-6.3
SMILES,GBA activity up
COC(=O)Cn1cnc2c(C#N)c3n(c2c1=O)CCCCC3,-11.3
Cn1c(C(C#N)C2=C(Cl)C(=O)N(c3ccccc3)C2=O)nc2ccccc21 (configuration not stated),18.0
Cn1cc(/C(Cc2ccccc2)=N\O)c2ccccc21,4.0
Cc1nc2ncnn2c(N2CCCC(C(=O)Nc3ccc4c(c3)CCC4)C2)c1C (configuration not stated),20.5
Cc1ccc(OCC(=O)Nc2cccc(-c3nnc(-c4ccccc4)o3)c2)cc1,9.2
COc1ccc(CNC(=O)CN(CC2CCCO2)C(=O)CNS(=O)(=O)c2ccc(C)cc2)cc1 (configuration not stated),75.7*
Cc1cccn2c(=O)c(C=Nc3ccccc3)c(NCCO)nc12,-23.0
COc1ccc(CNC(=O)CN(CC2CCCO2)C(=O)CNS(=O)(=O)c2ccccc2)cc1 (configuration not stated),-7.4
CCCCNC(=O)C1CCCN1C(=O)Nc1cccc(OC)c1 (configuration not stated),73.4*
CCOc1ccccc1C1C(C(N)=O)=C(C)Nc2nc(-c3cccc(C)c3)nn21 (configuration not stated),-37.5
O=c1cc(CSc2ccc(S(=O)(=O)N3CCCCC3)cn2)nc2sccn12,-23.9
CN(CC(=O)Nc1ccc(F)c(F)c1)S(=O)(=O)c1cccc2nsnc12,120.9*
CCN1CCN(CCCNC(=O)C(NC(=O)C2CCC(C)CC2)C(C)C)CC1 (configuration not stated),12.0
O=C(CCS(=O)(=O)c1cccc2nonc12)NCCc1ccccc1,-8.1
COc1ccccc1C(=O)Nn1cnc2ccccc2c1=O,-6.7
Cc1ccc(S(=O)(=O)Nc2nc3ccc(S(=O)(=O)N4CCCC4)cc3s2)cc1,5.6
COc1cc(OC)cc(C(=O)N2c3ccc(F)cc3CCC2C)c1 (configuration not stated),-4.8
CCCCN(CC)CCCNC(=O)c1cc2cc3ccc(OC)cc3nc2o1,123.2*
COc1cccc(-c2n[nH]c(=S)n2Cc2ccco2)c1OC,6.1
COCCCN1C(=O)C(=O)/C(=C(/O)c2ccc(C)cc2)C1c1ccccc1 (configuration not stated),-9.1
O=C(CSc1nnc2c(n1)[nH]c1ccc(F)cc12)OCc1ccccc1,76.5*
COc1cccc(NC(=O)C2CCCN2C(=O)Nc2cccc(F)c2)c1 (configuration not stated),-37.6
COc1ccc(NC(=O)CN2CCN(S(=O)(=O)c3ccc(C(C)C)cc3)CC2)cc1OC,65.8*
O=C(CN1CCC(NC(=O)Nc2ccccc2-c2ccccc2)CC1)NCc1ccco1,-30.6
CCOc1cc2[nH]c(=O)n(CCCCCC(=O)NCc3ccc4c(c3)OCO4)c(=O)c2cc1OCC,-23.0
SMILES,GBA activity up
CCN1CCN(CCCNC(=O)c2cc3cc4ccc(OC)cc4nc3o2)CC1,93.7*
COc1cccc(NC(=O)C2C3C=CC4(O3)C2C(=O)N(C2CC2)C4C(=O)NC2CCCCC2C)c1 (configuration not stated),-10.0
COc1cccc(N2CCN(C(=O)CCn3c(=S)[nH]c4cc5c(cc4c3=O)OCO5)CC2)c1,14.3
COC(=O)CN1CCN(C(=O)c2ccc(F)cc2)c2ccccc2C1,106.0*
Cc1ccc(C(C(=O)NC2CCCCC2)N2CCCC2)cc1 (configuration not stated),126.8*
Cn1c2c(c(=O)n(C)c1=O)C(c1ccccc1OC(F)F)C1=C(CCCC1=O)N2 (configuration not stated),42.0
CCOC(=O)c1sc(C)c2c1NC(C)(c1cccs1)NC2=O (configuration not stated),-29.2
Cc1cccn2c(=O)c(C=Nc3ccc(Cl)cc3)c(NCCO)nc12,67.6*
Cc1c(Cl)cccc1N(CC(=O)O)S(C)(=O)=O,87.6*
CS(=O)(=O)N(CC(=O)N1CCc2ccccc2C1)c1ccc2c(c1)OCO2,-41.8
Cc1cc(C)cc(NC(=O)CN(C)S(=O)(=O)c2cccc3nsnc23)c1,-40.1
Cc1cc(C)nc(-n2nc(C)c(C3(O)C(=O)Nc4ccccc43)c2N)n1 (configuration not stated),-10.8
O=C(NCc1ccc(N2CCCC2=O)cc1)Nc1cccc(Cl)c1,-17.7
Cc1ccc(C)c(S(=O)(=O)C(C#N)c2nc3ccccc3nc2N2CCCC2)c1 (configuration not stated),13.4
CC(C)(C)NC(=O)c1ccccc1-c1nc(-c2ccccc2Cl)no1,-8.9
Cc1cc(C)nc(-n2nc(C)cc2Nc2ccccc2)n1,1.0
CCOC(=O)c1c(NC(=O)CSc2nnc(-c3cccnc3)n2Cc2ccco2)sc(C)c1C,-22.6
COCCNC(=O)c1cn(C)c(=O)c2cc(OC)c(OC)cc12,-36.6
COc1ccc(/C(O)=C(\C#N)c2nc3ccccc3n2C)cc1OC,1.8
O=C(O)c1ccc2c(c1)CC(c1ccccc1)OC2=O (configuration not stated),-20.7
O=C(Nc1nnc(-c2ccccc2Cl)o1)c1cccnc1,-8.6
O=C(NCCc1ccc(Cl)cc1)C1CCN(S(=O)(=O)N2CCC3(CC2)OCCO3)CC1,4.8
COc1ccc(-c2nc(C#N)c(N3CCCCCC3)o2)cc1OC,-14.0
Cc1ccc(OCCCC(=O)Nc2ccc(S(=O)(=O)Nc3cc(C)on3)cc2)cc1,-15.2
CC(=O)Nc1cccc(NC(=O)C2CCCN2C(=O)Nc2cccc(C)c2)c1 (configuration not stated),-10.1
CCOC(=O)SC1=N/C(=C\c2ccc(N(C)C)cc2)C(=O)S1,10.2
C/C(=N\O)c1ccc2c3ccccc3n(C)c2c1,77.2*
CCOC(=O)Cc1csc(NC(=O)COc2ccc(N(C)S(=O)(=O)c3cccs3)cc2)n1,-11.7
CCCCN1C(=O)c2ccc(C(=O)Nc3c(N)n(CCCC)c(=O)n(C)c3=O)cc2C1=O,-3.0
CC1Cc2cc(C3(O)C(=O)c4ccccc4C3=O)ccc2N1 (configuration not stated),9.1
